# “And” between values parts separate entries of the source, which are not always exact repeats. Identical values can stand only once. Inconclusive results are not listed. Entries that show only a call come without a potency. Some compounds were tested as several samples or in several runs, with calls that do not always agree. The source made the active and inactive calls. Calls come from the whole dose curve; as a rule, active = well fitted curve in the direction sought with a large enough effect in the repeat runs; inconclusive = weak or mixed curves; inactive = no such curve, though single readings can be large; an effect the other way counts as inactive or inconclusive.
# Key:
# [1] = qHTS RealTime-Glo MT Cell Viability Assay in HepG2 cells - 40 hour (AID 1224870); note: nearly all actives have a fitted effect of over 50% in size
# In short: (§1)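 Real-time viability: cells seeded at 600 per well together with NanoLuc and cell-permeant prosubstrate, compounds added after 5 h incubation. Luminescence tracked at 0, 8, 16, 24, 32 and 40 h of exposure.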
# [2] = A CellTox Green Cytotoxicity Assay to monitor cytotoxicity in HEK293 cells - 40 hour (AID 1224871); note: nearly all actives have a fitted effect of over 45% in size; note: potency is the fitted concentration of half-maximal effect
# In short: (§2)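 Dead-cell fluorescence measured kinetically: asymmetric cyanine dye, HEK293, 600 cells/well, 5 h settle, 23 nL cpd/DMSO, 37 C, reads 0–40 h every 8 h.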
# [3] = qHTS RealTime-Glo MT Cell Viability Assay in HEK293 cells - 16 hour (AID 1224872); note: top concentration of the series differs between compounds; nearly all actives have a fitted effect of over 50% in size
# In short: (§3)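 Nonlytic real-time viability readout: viable cells convert prosubstrate to NanoLuc substrate, giving luminescence proportional to live cell number. HEK293, 600 cells/well, compound added after 5 h, continuous culture at 37 C.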
# [4] = qHTS RealTime-Glo MT Cell Viability Assay in HepG2 cells - 8 hour (AID 1224873); note: nearly all actives have a fitted effect of over 55% in size
# In short: as §1
# [5] = qHTS RealTime-Glo MT Cell Viability Assay in HEK293 cells - 40 hour (AID 1224874); details: RealTime-Glo luminescence; max response: stronger effect = lower value; note: nearly all actives have a fitted effect of over 50% in size
# In short: (§4)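 600 HEK293 cells per well, dispensed already mixed with RealTime-Glo MT reagents. Compound dosing came 5 h later. The same wells were read for luminescence at 0, 8, 16, 24, 32 and 40 h of exposure at 37 C.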
# [6] = A CellTox Green Cytotoxicity Assay to monitor cytotoxicity in HEK293 cells - 24 hour (AID 1224875); note: series mostly up to about 77 µM; nearly all actives have a fitted effect of over 45% in size
# In short: as §2
# [7] = qHTS RealTime-Glo MT Cell Viability Assay in HepG2 cells - 32 hour (AID 1224877); note: nearly all actives have a fitted effect of over 55% in size
# In short: (§5)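 Luminescence read-out: viable HepG2 cells reduce a prosubstrate to a NanoLuc substrate, giving a signal proportional to live cell number. Reads taken at 0, 8, 16, 24, 32 and 40 h of compound exposure at 37 C.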
# [8] = A CellTox Green Cytotoxicity Assay to monitor cytotoxicity in HepG2 cells - 40 hour (AID 1224879); note: nearly all actives have a fitted effect of over 40% in size
# In short: (§6)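 First, HepG2 cells (600/well) mixed with reagent were plated; second, after 5 h at 37 C they received compounds via pintool; third, fluorescence was measured at 0 h through 40 h at 8 h intervals.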
# [9] = qHTS RealTime-Glo MT Cell Viability Assay in HEK293 cells - 0 hour (AID 1224880); note: top concentration of the series differs between compounds; nearly all actives have a fitted effect of over 45% in size
# In short: as §4
# [10] = A CellTox Green Cytotoxicity Assay to monitor cytotoxicity in HEK293 cells - 32 hour (AID 1224881); note: nearly all actives have a fitted effect of over 40% in size; note: potency is the fitted concentration of half-maximal effect
# In short: as §2
# [11] = A CellTox Green Cytotoxicity Assay to monitor cytotoxicity in HepG2 cells - 0 hour (AID 1224882); note: nearly all actives have a fitted effect of over 35% in size
# In short: as §6
# [12] = A CellTox Green Cytotoxicity Assay to monitor cytotoxicity in HepG2 cells - 32 hour (AID 1224883); note: nearly all actives have a fitted effect of over 50% in size
# In short: as §6
# [13] = A CellTox Green Cytotoxicity Assay to monitor cytotoxicity in HEK293 cells - 8 hour (AID 1224884); note: nearly all actives have a fitted effect of over 35% in size; note: potency is the fitted concentration of half-maximal effect
# In short: as §2
# [14] = qHTS RealTime-Glo MT Cell Viability Assay in HepG2 cells - 16 hour (AID 1224885); note: nearly all actives have a fitted effect of over 50% in size
# In short: as §5
# [15] = qHTS RealTime-Glo MT Cell Viability Assay in HEK293 cells - 24 hour (AID 1224886)
# In short: as §3
# [16] = qHTS RealTime-Glo MT Cell Viability Assay in HEK293 cells - 8 hour (AID 1224887)
# In short: as §4
# [17] = A CellTox Green Cytotoxicity Assay to monitor cytotoxicity in HEK293 cells - 16 hour (AID 1224888); note: nearly all actives have a fitted effect of over 35% in size
# In short: as §2
# [18] = qHTS RealTime-Glo MT Cell Viability Assay in HepG2 cells - 0 hour (AID 1224889); note: nearly all actives have a fitted effect of over 50% in size
# In short: as §5
# [19] = A CellTox Green Cytotoxicity Assay to monitor cytotoxicity in HepG2 cells - 16 hour (AID 1224876); note: nearly all actives have a fitted effect of over 45% in size
# In short: as §6
# [20] = A CellTox Green Cytotoxicity Assay to monitor cytotoxicity in HepG2 cells - 24 hour (AID 1224878); note: nearly all actives have a fitted effect of over 45% in size
# In short: as §6
Structure (SMILES),Potency [1],Potency [2],Potency [3],Potency [4],max response [5],Potency [6],Potency [7],Potency [8],Potency [9],Potency [10],Potency [11],Potency [12],Potency [13],Potency [14],Potency [15],Potency [16],Potency [17],Potency [18],Potency [19],Potency [20]
C=CC(=O)OCCO,inactive,inactive,inactive,inactive,4.73% (inactive) and 14.7% (inactive),inactive,inactive,inactive,inactive,inactive,inactive,inactive,inactive,inactive,inactive,inactive,inactive,inactive,,
Cc1cc(C)cc(C)c1,inactive,inactive,inactive,inactive,1.65% (inactive) and -3.48% (inactive),,inactive,inactive,inactive,inactive,inactive,inactive,inactive,inactive,inactive,inactive,inactive,inactive,inactive,inactive
CCOC(=S)S,inactive,inactive,inactive,inactive,6.71% (inactive) and 5.31% (inactive),inactive,inactive,inactive,,inactive,inactive,inactive,inactive,inactive,inactive,inactive,inactive,inactive,,inactive
CCc1cccc(CC)c1N(COC)C(=O)CCl,inactive,inactive,inactive,inactive,-25.5% (inactive),inactive,inactive,inactive,inactive,inactive,inactive,inactive,inactive,inactive,inactive,inactive,inactive,inactive,,inactive
Nn1cnnc1,inactive,inactive,inactive,inactive,-2.23% (inactive) and 1.89% (inactive),,inactive,inactive,,inactive,inactive,inactive,inactive,inactive,inactive,inactive,inactive,inactive,inactive,inactive
Nc1ccc(Cl)c(Cl)c1,inactive,inactive,inactive,inactive,0.648% (inactive),,inactive,inactive,inactive,inactive,inactive,inactive,inactive,inactive,inactive,inactive,inactive,inactive,inactive,inactive
O=[N+]([O-])c1cccc2ccccc12,inactive,inactive,inactive,inactive,3.63% (inactive) and 7.21% (inactive),inactive,inactive,inactive,inactive,inactive,inactive,inactive,inactive,inactive,inactive,inactive,inactive,inactive,,
CC(C)c1ccc(CO)cc1,inactive,inactive,inactive,inactive,0.21% (inactive) and 0.88% (inactive),,inactive,inactive,inactive,inactive,inactive,inactive,inactive,inactive,inactive,inactive,inactive,inactive,inactive,inactive
COc1ccc(C=O)cc1,inactive,inactive,inactive,inactive,7.64% (inactive) and 1.9% (inactive),inactive,inactive,inactive,,inactive,inactive,inactive,inactive,inactive,inactive,inactive,inactive,inactive,inactive,
CNC(=O)Oc1cccc2c1OC(C)(C)O2,inactive,inactive,inactive,inactive,-0.755% (inactive) and 5.29% (inactive),inactive,inactive,inactive,,inactive,inactive,inactive,inactive,inactive,inactive,inactive,inactive,inactive,inactive,
COP(=S)(OC)Oc1ccc([N+](=O)[O-])cc1,inactive,inactive,inactive,inactive,-19% (inactive) and -8.77% (inactive),inactive,inactive,inactive,,inactive,inactive,inactive,inactive,inactive,inactive,inactive,inactive,inactive,inactive,
O=Cc1ccco1,inactive,21.1 µM (active),inactive,inactive,-0.5% (inactive),,inactive,inactive,inactive,23.7 µM (active),inactive,inactive,42.2 µM (active) and inactive,inactive,inactive,inactive,,inactive,inactive,inactive

# From PubChem BioAssay (Tox21)
